Measured values taken from PubChem BioAssay AID504908 (NMMLSC, 2011).
Values joined by “and” are separate entries in the source; they are usually repeats but may differ in a detail not shown here. Identical values can stand only once. Out of some 1,300 compounds screened, about 25 (2%) were called active.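 The calls were made as follows: active = inhibition above a set limit, roughly 3 SD of non-fluorescent compound noise (cut at about 38% in these data); inactive = inhibition at or below that limit.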 These entries were drawn from the full list.

Each compound was assayed against AP-2 complex subunit beta (Homo sapiens) (UniProt P63010) (assay: beta-arrestin/AP2 interaction blockers, retest – biochemical, cherry pick 1, flow cytometry beads, confirmation (AID 504908;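 also: loss of bead fluorescence from 50 nM FITC arrestin peptide bound to appendage; 0% = negative control wells and 100% = excess unlabelled arrestin peptide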)). Conditions: GST-AP2 beads, FITC arrestin peptide binding, at 10 µM, active compounds read high, GST-fused beta2-adaptin appendage, R879A mutant.
Sequence of AP-2 complex subunit beta (Homo sapiens) (P63010 whole entry, looked up, the tested form may be a part, one chain of several): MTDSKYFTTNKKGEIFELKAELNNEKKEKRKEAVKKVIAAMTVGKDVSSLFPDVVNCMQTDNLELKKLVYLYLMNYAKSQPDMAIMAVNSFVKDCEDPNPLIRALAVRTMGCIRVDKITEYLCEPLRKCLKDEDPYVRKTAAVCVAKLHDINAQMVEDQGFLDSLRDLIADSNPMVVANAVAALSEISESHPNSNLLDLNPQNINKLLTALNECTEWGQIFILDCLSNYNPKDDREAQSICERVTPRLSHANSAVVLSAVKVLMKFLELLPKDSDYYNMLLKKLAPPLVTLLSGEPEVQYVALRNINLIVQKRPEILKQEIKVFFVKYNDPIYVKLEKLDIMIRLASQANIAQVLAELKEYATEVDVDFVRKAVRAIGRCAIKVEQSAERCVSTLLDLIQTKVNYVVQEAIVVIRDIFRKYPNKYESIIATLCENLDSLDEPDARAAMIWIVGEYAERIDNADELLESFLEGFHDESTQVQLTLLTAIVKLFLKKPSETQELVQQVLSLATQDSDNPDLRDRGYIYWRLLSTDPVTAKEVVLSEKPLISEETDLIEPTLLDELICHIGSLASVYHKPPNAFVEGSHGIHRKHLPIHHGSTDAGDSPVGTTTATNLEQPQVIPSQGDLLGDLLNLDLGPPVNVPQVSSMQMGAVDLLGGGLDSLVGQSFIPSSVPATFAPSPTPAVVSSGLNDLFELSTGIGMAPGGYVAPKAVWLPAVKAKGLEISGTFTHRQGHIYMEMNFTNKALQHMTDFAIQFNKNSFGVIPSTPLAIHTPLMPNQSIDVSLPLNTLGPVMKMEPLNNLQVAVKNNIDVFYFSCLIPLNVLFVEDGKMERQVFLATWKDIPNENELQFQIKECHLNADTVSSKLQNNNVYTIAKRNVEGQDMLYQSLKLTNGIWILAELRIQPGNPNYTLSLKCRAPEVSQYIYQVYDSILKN

inhibition, inactive:
CN(C(=O)COC(=O)c1cc(=O)[nH]c2ccccc12)C1CCCCC1 -1.7%
Cc1ccc(CN2C(=O)CCC2C(=O)NCCCN2CCCCC2C)cc1 (centres undefined) 10.8%
CC(NC(=O)c1cc2cc(Cl)ccc2oc1=N)c1ccccc1 (centres undefined) -6.34%
COC(=O)c1cc(NC(=O)c2nn(C)c(=O)c3ccccc23)cc(C(=O)OC)c1 -5.22%
COc1ccc(CCNc2ncnc3c2nnn3Cc2ccccc2)cc1 -10.5%
CCn1c(=O)n(CC)c2cc(N3CCCC3)c(NC(=O)c3ccccc3Br)cc21 -0.2%
CC(NCCc1ccc(S(N)(=O)=O)cc1)C(=O)NCc1ccccc1 (centres undefined) 5.93%
O=C(C1CCCO1)N1CCN(S(=O)(=O)c2ccc(Br)cc2)CC1 (centres undefined) -1.61%
Cc1ccc(CNC(=O)C2CC(=O)N(C3CCCCCCC3)C2)cc1 (centres undefined) -8.23%
Cc1ccc(S(=O)(=O)N2CCCCC2)cc1NC(=O)c1cccnc1 -9.09%
NC(=O)C1CCN(C(=O)CC2C(=O)NCCN2Cc2cccc(Oc3ccccc3)c2)CC1 (centres undefined) 0.55%
CCCc1ccc(-c2csc(NC(=O)Cc3cccs3)n2)cc1 8.55%
Cc1cccc(Nc2ccccc2C(=O)NCc2ccco2)c1C 6.33%
Cc1ccc(S(=O)(=O)N2CCN(C(=O)c3ccccc3-c3nc4ccccc4s3)CC2)c(C)c1 15.9%
COc1cc2c(cc1NC(=O)COC(=O)/C=C/c1ccccc1)oc1ccccc12 -9.67%
Cc1ccc(Nc2ccc(C(N)=O)cc2[N+](=O)[O-])cc1 -3.07%
CC(C)C[C@H](NC(=O)N1CCn2c1nc1ccccc12)C(=O)NC1CC1 9.68%
Cc1ccc(C)c(NC(=S)NNC(=S)Nc2ccc(C(C)C)cc2)c1 -5%
Cc1cccc(C)c1NC(=O)C(Cl)C(=O)c1ccccc1 (centres undefined) 8.36%
CC(C)c1nnc(NC(=O)CCC(=O)N2CCN(c3cccc(Cl)c3)CC2)s1 1.25%
Cc1cccc(NC(=S)NC(=O)c2ccc(Br)o2)c1 -4.95%
CC(=O)NCCNC(=O)c1cc(-c2cccc3ccccc23)nc2ccccc12 -1.13%
CCOC(=O)N1CCN(C(=O)CNC(=O)Cc2ccc(Cl)cc2)CC1 -12.2%
Brc1ccccc1C1Nc2cccc3cccc(c23)N1 14.3%
O=C(NCc1ccco1)c1ccc(CS(=O)(=O)Cc2ccc(F)cc2)o1 3.68%
CCOc1ccc(C(=O)NC2CCN(CC(=O)NCc3cccs3)CC2)cc1 -3.4%
Cc1ccc(S(=O)(=O)/N=C(/Nc2ccccn2)c2ccc(Cl)cc2)cc1 13.7%
CC(Oc1ccccc1)C(=O)NN1Cc2ccccc2C1=N (centres undefined) -3.2%
Cn1c(=O)c([N+](=O)[O-])c(Oc2ccccc2)c2ccccc21 2.7%
CCC(C(=O)OC)n1cnc2c(oc3ccccc32)c1=O (centres undefined) -3.46%
CN(C)c1ccc(NC(=O)c2ccncc2)c2ccccc12 -3.42%
COc1ccc(/C=C2\SC(=S)N(CCC(=O)Nc3ccccn3)C2=O)cc1OC 17.1%
CCC(=O)Nc1nc2ccccc2n1Cc1ccccc1C -4.23%
O=C(NCC1(N2CCCCC2)CCCCC1)c1cccc(S(=O)(=O)Nc2ccccc2Cl)c1 -1.26%
COC(=O)C1CC2=C(CC(C)(C)CC2=O)N(c2ccccc2)C1=O (centres undefined) -13.1%
CN1C(=O)/C(=C/c2ccco2)SC1=Nc1cccc(C(=O)O)c1 9.02%
Cc1cc(C(=O)Nc2ccc(C)c(S(=O)(=O)N3CCOCC3)c2)c2ccccc2n1 7.91%
COc1cccc(-n2c(SCC(=O)c3c[nH]c4ccccc34)nc3ccccc3c2=O)c1 11.3%
Cc1cc(C)cc(Oc2nc3c(C)cccn3c(=O)c2/C=C(\C#N)C(=O)NC2CCS(=O)(=O)C2)c1 (centres undefined) 7.24%
Cc1ccc(C2(C)NC(=O)N(CC(=O)Nc3ccccc3C(=O)N3CCCCC3)C2=O)cc1 (centres undefined) 0.91%
Cc1cc(C(=O)OCC(=O)c2c(N)n(C)c(=O)n(C)c2=O)c(C)o1 -0.6% and 1.98%
NS(=O)(=O)c1ccc2nc(NC(=O)C3=COCCO3)sc2c1 3.87%
C/C(=N\Nc1ccc([N+](=O)[O-])cc1)c1ccc(-n2nncc2C(C)(C)C)cc1 -0.82%
COc1cc2c(cc1OC)CN(C(=O)c1cc(=O)c3ccccc3o1)CC2 -9.22%
Cc1ccc(OCCCCc2c(C)n[nH]c2C)cc1 4.8%
COCCNC(=O)Nc1ccc2nc(-c3ccco3)c(-c3ccco3)nc2c1 34%
Cc1ccc(OCCCC(=O)Nc2ccc3c(c2)OCCO3)cc1 -5.58%
Cc1ccc(Cl)cc1-c1ccc(/C=N/n2cnnc2)o1 -9.15%
CC(C)(C)c1ccc(C(=O)NCCn2c(N)c(C#N)c3nc4ccccc4nc32)cc1 6.81%
Cn1c(=O)c2c(nc(N/N=C/c3cccs3)n2Cc2ccc(Br)cc2)n(C)c1=O 1.14%
CC(CN1CCCCC1)OC(=O)c1ccccc1Cl (centres undefined) 7.67%
CCOc1ccc(-c2nnc(-c3ccco3)o2)cc1 11.9%
O=c1[nH]c2ccccc2n2c(-c3ccccc3)nnc12 20.4%
O=C(c1ccc(S(=O)(=O)NCc2ccco2)cc1)N1CCN(c2ccccc2)CC1 1.61%
